The list is not random: actives were taken first. Their share in the collection is about 19%.
IL-1B inflam inh – qHTS for Inhibitors of Inflammasome Signaling: IL-1-beta AlphaLISA Primary Screen; THP-1 LPS/ATP IL-1B secretion, AlphaLISA, 16 h; stronger effect = lower value; AID 743279, 2014; 360,000 compounds, 4.7% hits; activity change, % at 57.5 µM; in the data active = activity change below about -50%; inconclusive = mostly about -30% to -49%
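Secreted IL-1B measured by AlphaLISA bead assay after 16 h compound exposure of THP-1 cells; compounds (final up to 57.5 uM) added 1 h before LPS (250 ng/mL) and ATP (1.25 mM) stimulation; lower signal means less secretion.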
DT40 TDP1 no CPT – qHTS for Inhibitors of human tyrosyl-DNA phosphodiesterase 1 (TDP1): qHTS in cells in absence of CPT; 420,000 compounds, 15% hits; AID 686978, 2013; DT40 Tdp1-/- hTDP1 cells, no CPT, ATP luminescence, 48 h; Potency, µM (highest dose often 46.2 µM), most hits filed as inhibitors; also: nearly all actives have a fitted effect of over 55% in size
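Chicken DT40 Tdp1-/- cells stably complemented with human TDP1 were seeded at 400 cells/well with DMSO in place of 20 nM camptothecin. After compound pinning, cells grew at least 48 hr at 37 °C; viability read by CellTiter-Glo luminescence.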
Giardia killer – Small Molecules that selectively kill Giardia lamblia: qHTS. Giardia lamblia trophozoite viability. activity change, % at 7.66 µM, hits read low. 340,000 compounds, 0.15% hits. AID 540267, 2011; in the data active = activity change below about -80%; inconclusive = between about -30% and that limit;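 also: parasites exposed to compound for two days anaerobically before the ATP read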
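Giardia lamblia trophozoites (100 cells/well) were incubated with compounds for 48 h at 37 deg C under anaerobic conditions. Viability was read as ATP content by one-step luminescence after 15-30 min at room temperature.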
DT40 TDP1 CPT – qHTS for Inhibitors of human tyrosyl-DNA phosphodiesterase 1 (TDP1): qHTS in cells in presence of CPT; chicken DT40 Tdp1-/-;hTDP1 cells + 20 nM CPT, ATP luminescence, 48 h; Potency, µM (top dose mostly 46.2 µM), hits mostly inhibitors; 420,000 compounds, 12% hits; also: nearly all actives have a fitted effect of over 55% in size
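Chicken DT40 Tdp1-/- cells stably complemented with human TDP1 were seeded at 400 cells/well in medium containing 20 nM camptothecin, exposed to pin-transferred compounds, and grown at 37 °C for at least 48 hr. Viability was read as ATP luminescence.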
ELG1 repair inh – qHTS screen for small molecules that inhibit ELG1-dependent DNA repair in human embryonic kidney (HEK293T) cells expressing luciferase-tagged ELG1; HEK293T ELG1-luciferase reporter, luminescence, 16 h; DNA damage induced by 5-fluorouridine; Potency, µM (titrated, usually from 46.1 µM), actives largely listed as inhibitors; 330,000 compounds, 2.3% hits; also: nearly all actives have a fitted effect of over 55% in size
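Cells (2,000 per well) received 5-fluorouridine plus test compound or DMSO and were incubated 16 hr at 37 °C, 5% CO2. Luciferase activity was read by luminescence 30 min after ONE-Glo addition; signal suppression marked inhibition of damage-induced ELG1 function.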
TDP1 block – qHTS Assay for Inhibitors of Tyrosyl-DNA Phosphodiesterase (TDP1) | recombinant TDP1, AlphaScreen DNA substrate cleavage | Potency, µM (titrated, usually from 130 µM), usual class: inhibitors | 350,000 compounds, 0.28% hits | AID 485290, 2010; also: nearly all actives have a fitted effect of over 40% in size
Target sequence (Q9NUW8 whole entry, looked up): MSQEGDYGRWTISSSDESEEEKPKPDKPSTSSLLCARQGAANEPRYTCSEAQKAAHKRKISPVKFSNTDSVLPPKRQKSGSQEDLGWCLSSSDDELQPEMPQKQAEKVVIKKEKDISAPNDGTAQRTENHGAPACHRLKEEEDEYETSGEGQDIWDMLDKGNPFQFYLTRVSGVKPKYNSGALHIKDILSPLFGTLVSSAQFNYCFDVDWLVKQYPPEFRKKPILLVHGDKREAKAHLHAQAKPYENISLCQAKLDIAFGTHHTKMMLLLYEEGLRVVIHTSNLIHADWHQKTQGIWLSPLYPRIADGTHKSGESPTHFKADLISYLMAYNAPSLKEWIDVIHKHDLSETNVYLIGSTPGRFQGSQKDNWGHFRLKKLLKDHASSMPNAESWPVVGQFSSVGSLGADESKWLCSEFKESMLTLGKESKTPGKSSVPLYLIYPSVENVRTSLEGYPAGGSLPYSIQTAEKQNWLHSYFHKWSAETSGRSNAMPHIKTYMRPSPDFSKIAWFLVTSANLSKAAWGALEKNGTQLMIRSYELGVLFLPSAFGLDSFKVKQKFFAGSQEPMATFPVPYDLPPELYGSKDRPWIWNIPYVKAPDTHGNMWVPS
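E. coli-derived human Tdp1, 1 nM final. Cpd preinc 15 min RT; substrate 15 nM final, 5 min RT; AS bead mix 10 ug/ml final, 10 min RT. Signal loss = tyrosine-FITC cleavage. No-enzyme wells = max signal.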
Numbers stand for hits; 0 = inactive; ? = inconclusive; - = not tested or not shown; [ ] = dose if it differs, or a comment. Unless noted, calls follow the shape of the dose curve; as a rule, active = well fitted curve in the direction sought with a large enough effect; inconclusive = small, poorly fitted or top-dose-only effect, or another doubt; inactive = no such curve, though single readings can be large; an effect the other way counts as inactive or inconclusive.

SMILES | IL-1B inflam inh | DT40 TDP1 no CPT | Giardia killer | DT40 TDP1 CPT | ELG1 repair inh | TDP1 block
COc1ccc(OC)c(NC(=O)C2(C)CCN2Cc2ccc(SC)cc2)c1 (stereo unspecified) | 0 | 0 | - | 0 | - | -
COc1cc(OC)c2c(=O)c(-c3ccccc3)c(C)oc2c1OC | - | 0 | - | 0 | - | 0
CCOc1ccc(CC(=O)N2N=C(C)CC2(O)C(F)(F)F)cc1 (stereo unspecified) | 0 | 5.8µM | 0 | 18.4µM | 0 | 0
Cc1ccc(NC(=O)Nc2cccs2)c(C)c1 | - | ? | - | 15µM | - | 0
CC1=C(C(=O)OC2CCCCC2)C(c2ccco2)C2=C(CC(C)(C)CC2=O)N1 (stereo unspecified) | 0 | ? | 0 | 18µM | ? | 0
Cc1ccnc(NC(=O)c2cccc(S(=O)(=O)N3CCN(c4ccc(F)cc4)CC3)c2)c1 | 0 | ? | 0 | ? | ? | 0[0.505 µM]
COCCCNC(=O)C1CCN(Cc2nc(-c3ccc(OC)c(OC)c3)oc2C)CC1 | - | 0 | - | 0 | - | 0
COc1cccc(-n2c(SC)nnc2C2CCN(Cc3cccc(OC)c3O)CC2)c1 | - | ? | - | 0[9.04 µM] | - | -
O=C1CSC(c2cccnc2)N1c1ccccc1 (stereo unspecified) | 0 | 0 | 0 | 0 | 0 | 0
O=C1/C(=C/N(C(=O)c2ccco2)c2ccc(Cl)cc2)Sc2ccccc21 | ? | 16µM | 0 | 23µM | ? | 0
O=C(Nc1cccc(-c2nc3ncccc3o2)c1)c1sc2ccccc2c1Cl | 0 | ? | 0 | 10µM | 0 | 0
Cc1cc(C)c2c(CN3CCN(Cc4ccc5c(c4)OCO5)CC3)cc(=O)oc2c1 | 0 | 16µM | 0 | ? | ? | 0
CC1CCC(NCCNC(=O)c2ccco2)CC1 (stereo unspecified) | 0 | 0 | 0 | 0 | 0 | 0
COc1ccccc1-c1cc(NC=O)c2ncc(-c3cccc(C(F)(F)F)c3)n2c1 | 0 | 18µM | - | ? | - | -
COc1ccccc1N1CCN(C(CNC(=O)c2ccc3c(c2)OCO3)c2cccnc2)CC1 (stereo unspecified) | 0 | ? | 0 | ? | 0 | 0
Cc1ccc(NC(=O)CSc2nnc(Cc3csc(C)n3)o2)cc1 | 0 | ? | 0 | 0 | ? | 0
Cc1ccc(S(=O)(=O)N2CCN(C(=O)c3ccco3)CC2)c(C)c1 | 0 | 0 | 0 | 0 | ? | -
Cc1ccc(C)c(N2CCN(CCCNC(=O)c3ccc4nc(CCc5ccccc5)oc4c3)CC2)c1 | - | 4.1µM | - | 3.7µM | - | 0
COc1ccc(S(=O)(=O)N2CCN(C(=O)CN3C(=O)NC(C)(C)C3=O)CC2)cc1 | 0 | 0 | 0 | 0 | 0 | 0
COc1ccccc1-c1nc2ccc(Cl)cc2c(=O)n1O | 0 | 0 | 0 | 0 | 0 | -
O=C1CCCC(=O)C1=C1SCCCS1 | 0 | 0 | 0 | ? | 0 | 0
O=C(N/N=C\CCc1ccccc1)c1ccco1 | 0 | ? | 0 | ? | 0 | 0
O=C1CCCC2=C1C(c1ccc(O)c(O)c1)Nc1ccc3ncccc3c12 (stereo unspecified) | 0 | 0 | 0 | 0 | ? | -
CCOc1ccc(CN2C(=O)c3ccccc3Sc3ccc(C(=O)NCc4ccco4)cc32)cc1 | - | 0 | - | 0 | - | 0
O=C(NCc1cccs1)c1nc2c(nnn2Cc2ccccc2Cl)c(=O)[nH]1 | 0 | 2.59µM | 0 | 4.11µM | 16.4µM | 0
SMILES | IL-1B inflam inh | DT40 TDP1 no CPT | Giardia killer | DT40 TDP1 CPT | ELG1 repair inh | TDP1 block
COC(=O)CSc1nsc(SCC(=O)OC)c1C#N | -99.6 | 0 | 0 | 0 | 0 | 0
COc1cccc(C(=O)N2CCN(C(=O)C3COc4ccccc4O3)CC2)c1 (stereo unspecified) | 0 | 0 | 0 | 0 | 0 | 0
COc1ccc2[nH]cc(CCNC(=O)/C=C/[C@H]3O[C@@H](n4cnc5c(NC(=O)c6ccccc6)ncnc54)[C@H](O)[C@@H]3O)c2c1 | ? | 0 | - | 0 | - | -
Fc1ccc(NC(=S)NN=Cc2ccccc2Cl)cc1 | 0 | 3.26µM | 0 | 2.31µM | - | -
Cc1cc(C)cc(NC(=O)c2ccc(CSc3nnnn3C)cc2)c1 | -53 | 0 | 0 | 0 | 0 | 0
CC(C)CNC(=O)C1(C)CCCN1C(=O)C(C)(C)Oc1ccc(Cl)cc1 (stereo unspecified) | 0 | 16µM | - | ? | - | -
CC(C)N=C=NC(C)C | - | - | - | - | - | 0
CC(=O)OCC(NC(=O)C(COCc1ccccc1)NC(=O)OC(C)(C)C)C1OC(n2ccc(=O)[nH]c2=O)C(OC(C)=O)C1OC(C)=O (stereo unspecified) | - | - | 0 | - | - | 0
OCCOCCn1c(C2CCCN2c2nc(-c3ccc(F)cc3)cs2)nc2cc(Cl)c(Cl)cc21 (stereo unspecified) | -54.0 | 20.6µM | 0 | ? | - | -
O=S(=O)(c1ccccc1)[C@@]1(c2ccccc2)C[C@@H]2ON=C(c3cccc(-c4ccccc4)c3)[C@@H]2C1 | 0 | 13µM | 0 | ? | 0 | 0
CN1/C(=C\C=C2/C(=O)Oc3ccccc3C2=O)C(C)(C)c2ccccc21 | ? | ? | 0 | ? | 0 | 0
COc1ccccc1N1C(=O)c2cccc3c(C(=O)O)ccc(c23)C1=O | 0 | 0 | 0 | 0 | 0 | 0
CCOc1ccccc1C(=O)NC1CCN(CC(=O)Nc2cc(OC)ccc2OC)CC1 | 0 | 16.4µM | 0 | 20.6µM | ? | -
Cc1ccc2c(c1)c1c(c(=O)n(-c3ccccc3C)c(=O)n1Cc1ccccc1F)n2C | - | 5.8µM | - | 15µM | - | 0
OCC1(CCc2ccccc2)CCCN(CCCc2ccccc2)C1 (stereo unspecified) | -72.6 | ? | 0 | ? | 0 | -
C[C@@H]1COc2cc(N3CC[C@H](O)C3)ccc2S(=O)(=O)N1 | 0 | 0 | - | 0 | - | -
Cc1ccc2nc(SCc3nnc(-c4ccccc4)o3)[nH]c2c1 | 0 | 0 | 0 | 0 | 0 | 0
CCOc1ccc(OCC(O)CNC2CCN(Cc3ccccc3)CC2)cc1 (stereo unspecified) | ? | 9.2µM | 0 | 5.8µM | 0 | 0
Cc1ccc(OCC(=O)Nc2cnn(CCCC(=O)O)c2)c([N+](=O)[O-])c1 | 0 | 0 | 0 | 0 | 0 | 0
O=C(Nc1cccc(F)c1)N1CCCC2(CCN(S(=O)(=O)c3ccccc3)CC2)C1 | - | ? | - | 0 | - | -
CN(CCOc1ccc(Cl)cc1)C(=O)c1cc(-c2ccco2)nc2ccccc12 | -81 | ? | 0 | ? | ? | -
C[C@H](O)[C@@H]1C(=O)N2CCc3ccc(N4CCOCC4)cc3[C@@H]2C[C@@H]1N(C)C(=O)Nc1ccccc1 | 0 | 0 | 0 | 0 | - | -

Source: PubChem
